PINK1 modulator: modulators of PINK1 expression. PINK1 immunofluorescence, high-content cytometry, 24 h. Potency, µM (series often up to 76.6 µM), for the others: at the top dose activation (PINK1 increase), hits mostly activators. 410,000 compounds, 0.2% hits; active = well fitted activation curve with a large enough effect; inconclusive = small, poorly fitted or top-dose-only effect; cell line not stated here; also: % of control where 0% means no effect; nearly all actives have a fitted effect of over 65% in size
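Readout is PINK1 immunofluorescence, quantified alongside mitochondrial, cell and nuclear markers by laser-scanning microplate cytometry. Cells from a stable line were exposed to compound titrations (5 concentrations) for 24 hours, with CCCP controls.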
VP16 counter: counter-screen for ROR gamma inhibitors: Gal4-VP16 reporter | 310,000 compounds, 3.5% hits | Potency, µM (titrated, usually from 53.6 µM), inactives show at the highest dose activity, negative = inhibition, actives largely listed as inhibitors | AID 2546 | Drosophila S2 Gal4-VP16 UAS-luciferase, luminescence, 20 h;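 also: Gal4-VP16 expression switched on by copper sulfate through the metallothionein promoter; % is scaled to controls: 0 for no effect and ±100 for the full control effect; nearly all actives have a fitted effect of over 50% in size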
Epigenetic reg: epigenetic control regulation, reporter derepression. 280,000 compounds, 0.2% hits. murine LDR cells, GFP reporter derepression, 30 h. AID 1865. Potency, µM (doses to about 53.9 µM), for inactives: at the highest dose GFP activation, usual class: activators; also: % of control where 0% means no effect; nearly all actives have a fitted effect of over 60% in size
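Readout is the number of GFP-expressing murine LDR cells, counted by cytometry following washing. Cells were treated with compound for 30 h at 37 C; the stably integrated CMV-GFP locus is normally silent.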
Sfp PPTase inh: inhibitors of Bacillus subtilis Sfp phosphopantetheinyl transferase; Q9F4F7; Biochemical Sfp PPTase activity, qHTS; Potency, µM, without a hit: largest response in the series, negative = inhibition, usual class: inhibitors; 310,000 compounds, 3.5% hits;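 also: the enzyme is Sfp with the accession as filed and its product quenches rhodamine fluorescence; 0% = enzyme reaction without inhibitor and -100% = no enzyme wells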
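Compounds were incubated with enzyme (final 15 nM) for 15 min at room temperature before substrate addition started the reaction. Fluorescence at 525 nm excitation, 598 nm emission was recorded immediately and after 30 minutes.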
RORg inh: inhibitors of mouse ROR gamma transcriptional activity. Drosophila S2 Gal4-RORgamma UAS-luciferase reporter, 20 h. P51450. Potency, µM (series often up to 53.6 µM), for inactives: at the top dose activity change, negative = inhibition, hits mostly inhibitors. 310,000 compounds, 5.4% hits. AID 2551; also: % is scaled to controls: 0 for no effect and ±100 for the full control effect; nearly all actives have a fitted effect of over 60% in size
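Using a luciferase readout, inhibitors were identified by reduced reporter activity in Drosophila cells coexpressing a copper-inducible Gal4–ROR gamma fusion and UAS-driven Photinus luciferase, incubated 20 hr after 700 uM copper sulfate.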
ClpP mod: qHTS Assay for Activators of ClpP; purified B. subtilis ClpP, FRET peptide cleavage, 20 min; AID 651965, 2013; Potency, µM (series often up to 57.5 µM), inactives show at the top dose activity change, negative = active; 340,000 compounds, 1.9% hits; active = well fitted falling curve with a large enough effect; inconclusive = small, poorly fitted or top-dose-only effect; inactive = no such curve, though single readings can be large or run the other way; also: the source files actives as falling curves though it sought activators and does not explain the sign; nearly all actives have a fitted effect of over 65% in size
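ClpP 10 microg/mL final, pH 8 Tris/KCl buffer with BSA, glycerol, Tween-20; compound pinned in; FRET-FV substrate; RT 20 min; Ex320/Em430; ΔFRET vs ADEP 5.8 microM, DMSO, no enzyme.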
An asterisk follows results filed as active; u = inconclusive; x = no result shown; [ ] = dose if it differs, or a comment. The list is not random: actives were taken first. Their share in the collection is about 8.1%. Unless noted, calls follow the shape of the dose curve; as a rule, active = well fitted curve in the direction sought with a large enough effect; inconclusive = small, poorly fitted or top-dose-only effect, or another doubt; inactive = no such curve, though single readings can be large; an effect the other way counts as inactive or inconclusive. Potency is read from the fitted curve at half-maximal effect.

SMILES	PINK1 modulator	VP16 counter	Epigenetic reg	Sfp PPTase inh	RORg inh	ClpP mod
O=C(COC(=O)c1ccccc1OCCOc1ccccc1)Nc1ccccc1Br	0%	x	x	x	x	-8%
c1ccc(-c2ncnc3nc4n(c23)CCC4)cc1	7.9µM*	-4%	0%	15%	-1%	0%
O=C(N/N=C/c1cc2c3c(c1O)CCCN3CCC2)c1ccccc1O	u	20µM*	-2%	-16%	u	x
O=C(COc1ccc(Br)cc1Cl)Nc1ncn[nH]1	1%	x	u	x	x	-2%
c1csc(-c2csc3nc(CN4CCOCC4)nc(NCc4ccc5c(c4)OCO5)c23)c1	0%	u	-1%	-15%	18µM*	0%
COC(=O)CCSc1cc(NCCOC(C)=O)c([N+](=O)[O-])c2nonc12	1%	-5%	u	-2%	-32%	-1%
Oc1ccccc1C=NNC(=S)NN=Cc1ccccc1O	3%	x	x	x	x	x
COCc1nc2ccccc2n1Cc1ccccc1	-1%	u	1%	0%	4%	0%
Cn1ncc(SCc2ccccc2)c(Cl)c1=O	0%	16µM*	-2%	6%	u	x
CC[C@H](C)[C@H]1O[C@]2(CC[C@@H]1C)C[C@@H]1C[C@@H](C/C=C(\C)[C@H](O[C@@H]3C[C@H](OC)[C@H](O[C@@H]4C[C@H](OC)[C@@H](O)[C@H](C)O4)[C@H](C)O3)[C@@H](C)/C=C/C=C3\CO[C@@H]4[C@H](O)C(C)=C[C@@H](C(=O)O1)[C@]34O)O2	x	u	2%	8%	6%[10 µM]	x
CC(=O)c1ccc(F)c(-c2cc(C)cc3c2OC(CNC(=O)C[C@@H]2C[C@@H](C)NC(=S)N2)C3)c1 (stereo partly specified)	0%	x	x	x	x	x
O=C(c1ccncc1)N1CCN(C2CCC(c3ccccc3)CC2)CC1 (stereo unspecified)	2%	-6%	1%	79µM*	-24%	x
Cc1cc(C)nc(-n2nc(C)c3c(C)c(C)c(C)nc32)n1	x	-6%	-1%	0%	10µM*	x
COc1cccc(CNCCSc2nnnn2C)c1OCc1ccccc1	1%	x	-1%	x	x	-4%
O=C(CN1CCN(CC(=O)Nc2ccccc2F)CC1)Nc1ccc(Cl)c(C(F)(F)F)c1	2%	x	3%	x	x	2%
CCOC(=O)Cc1csc(SCC(=O)c2c(N)n(CC(C)C)c(=O)n(C)c2=O)n1	-6%[38.3 µM]	10µM*	1%	20%	u	-4%
COC(=O)c1sccc1S(=O)(=O)N1CCN(c2ccc(C(C)=O)cc2)CC1	0%	x	0%	x	x	-8%
CCOC(=O)c1c(C)c(-c2ccccc2)n(CC(=O)Nc2cccc(F)c2)c1C	0%	x	0%	x	x	-2%
CCOC(=O)c1ccccc1NC1OC(=O)c2ccccc21 (stereo unspecified)	-1%	-14%	0%	20%	-6%	28µM*
O=C(OCC1CCCO1)c1ccc2c(c1)N(Cc1ccccc1)C(=O)c1ccccc1S2(=O)=O (stereo unspecified)	1%	x	-2%	x	x	-5%
C=CCC(CC(O)COCCC)C(=O)NNC(=S)Nc1ccccc1 (stereo unspecified)	0%	0.79µM*	10%	7%	0.28µM*	x
Cc1ccc(-c2cc(C(=O)N(C)CC(=O)Nc3ccccc3Br)c3ccccc3n2)o1	1%	x	x	x	x	25µM*
CCOC(=O)c1sc(NC(=O)Nc2ccccc2)cc1C	u	2.5µM*	1%	35µM*	5µM*	-16%
S=C1SCN(Cc2ccccn2)CN1Cc1ccco1	4%[38.3 µM]	-5%	u	10µM*	u	2%
CCNC(=O)Nc1nc2ccccc2s1	-1%	-1%	-5%	-1%	8%	2%
SMILES	PINK1 modulator	VP16 counter	Epigenetic reg	Sfp PPTase inh	RORg inh	ClpP mod
CCOC(=O)c1ccccc1NC(=O)CSc1nc(=O)[nH]c2c1CCC2	1%	x	0%	x	x	-6%
Cc1cc(N2CCN(c3ccccc3)CC2)n2cc(-c3ccccc3)nc2n1	0%	-19%	-2%	u	22%	u
C=Cc1ccccc1C=C	x	-13%	x	x	14%	x
O=C(Nc1nnc(C2=COCCO2)o1)c1cccc(F)c1	-1%	0.56µM*	x	17%	0.63µM*	0%
CSc1ccccc1NC(=O)Cn1nc([N+](=O)[O-])cc1C	0%	-18%	0%	56µM*	11%	x
O=C(O)CCc1nn2c3ccccc3n(CCN3CCCCC3)c2nc1=O	-2%[38.3 µM]	2%	-1%	30%	-16%	28µM*
CCN(CC)CC(O)COc1ccc2c(c1)OCO2 (stereo unspecified)	2%	18%	4%	3%	7%	13µM*
O=S1(=O)c2ccccc2N(Cc2cccc(Cl)c2)c2ccccc21	1%	x	0%	x	x	u
COc1cc2nc(N3CCCN(C)CC3)nc(NC3CCN(C)C3)c2cc1OC (stereo unspecified)	-1%	x	x	x	x	4%
CCCCCC(=O)NC(=S)Nc1ccc(N2CCCCC2)c(Cl)c1	0%	7.1µM*	2%	9%	1.6µM*	-4%
OCCNc1nc(-c2ccccc2)c2cc(Br)ccc2n1	0%	7%	x	20%	u	-11%
CCOc1ccc(-c2cc(C(=O)NCc3ccc(OC)cc3)c3c(-c4ccc(F)cc4)[nH]nc3n2)cc1	1%	x	0%	x	x	u
O=C1c2ccccc2CC1Sc1nnc(-c2ccncc2)o1 (stereo unspecified)	-2%	u	-1%	-17%	0%	-2%
Cc1ccc(Cl)cc1NC(=S)N(Cc1ccco1)C(C)c1cccs1 (stereo unspecified)	28%	7.1µM*	7%	-14%	3.5µM*	-1%
COc1ccc(-n2c(-c3ccc(C)cc3)cc3c2CC(C)(C)CC3=O)cc1Cl	0%	x	0%	x	x	-3%
COc1ccc(C(=O)NNC(=S)NC(=O)c2ccco2)cc1	-2%	4%	7%	16%	-12%	1%
CN(C)c1ccc(/C=N/NC(=O)CCCCCNC(=O)c2ccccc2)cc1	-1%	6%	3%	1%	0%	x
Cc1ccccc1-c1noc(CCC(=O)Nc2cccc(C)c2C)n1	0%	x	7%	x	x	3%
N#Cc1cc2c(nc1SCc1ccccc1)CCC2	3%	10%	-5%	12%	-6%	-6%
CSc1cccc(NC(=S)N(CCN(C)C)C(C)c2ccccn2)c1 (stereo unspecified)	3%	u	-5%	-2%	18µM*	x
